# In the supplement of paper PMC6555819:
# What was measured:
# Assay in all cases: PBM binding z-score (relative to random genomic background probes); higher = stronger binding; sequences stand for … in GC…GCGATTGACAGCGTAGAATGAAGG
# [1] = test system: PPARg:RXRa DBDmut IVT, anti-RXR (DBD mutation: RXRa K156A/R161A, NR concentration 270 nM, RXRa partner concentration 90 nM)
# How it was run: (§1)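 Custom Agilent 4×180K protein-binding microarrays carried double-stranded probes. Their 34-nt variable regions held direct-repeat seeds, single-nucleotide variants, half-site ablations and random human genomic background sequences. Arrays were incubated 1 h with ligand-free nuclear receptor dimers in PBS pH 7.4, 2% milk, 0.02% Triton X-100, 1 mM DTT, 0.2 mg/mL BSA and 0.4 mg/ml salmon testes DNA. Antibodies against each partner (one per run) detected binding, and scanned fluorescence was regression-normalized. Binding z-scores use random background probes as reference.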
# [2] = test system: PPARg:RXRa IVT, anti-PPARg (NR concentration 270 nM, RXRa partner concentration 90 nM)
# How it was run: as §1
# [3] = test system: PPARg DBDmut:RXRa IVT, anti-PPARg (DBD mutation: PPARg1 K132A/R137A, NR concentration 270 nM, RXRa partner concentration 90 nM)
# How it was run: as §1
# [4] = test system: PPARg DBDmut IVT, anti-PPARg (DBD mutation: PPARg1 K132A/R137A, NR concentration 270 nM)
# How it was run: as §1
# [5] = test system: PPARg homodimer (NR concentration 180 nM)
# How it was run: as §1
# [6] = test system: PXR:RXRa (NR concentration 270 nM, RXRa partner concentration 90 nM)
# How it was run: as §1
# [7] = test system: PXR homodimer (NR concentration 270 nM)
# How it was run: as §1
# [8] = test system: RARa:RXR (NR concentration 270 nM, RXRa partner concentration 90 nM)
# How it was run: as §1
# [9] = test system: RARa homodimer (NR concentration 270 nM)
# How it was run: as §1
# [10] = test system: RARb:RXRa (NR concentration 270 nM, RXRa partner concentration 90 nM)
# How it was run: as §1
# [11] = test system: RARb homodimer (NR concentration 270 nM)
# How it was run: as §1
# [12] = test system: RARg:RXRa (NR concentration 270 nM, RXRa partner concentration 90 nM)
# How it was run: as §1
# [13] = test system: RARg homodimer (NR concentration 270 nM)
# How it was run: as §1
# [14] = test system: RXRa DBDmut IVT, anti-RXR (DBD mutation: RXRa K156A/R161A, NR concentration 90 nM)
# How it was run: as §1
# [15] = test system: RXRa homodimer (NR concentration 180 nM)
# How it was run: as §1
# [16] = test system: THRa:RXRa (NR concentration 90 nM, RXRa partner concentration 90 nM)
# How it was run: as §1
# [17] = test system: THRa homodimer (NR concentration 90 nM)
# How it was run: as §1
# [18] = test system: VDR homodimer (NR concentration 270 nM)
# How it was run: as §1
Sequence,PBM binding z-score [1],PBM binding z-score [2],PBM binding z-score [3],PBM binding z-score [4],PBM binding z-score [5],PBM binding z-score [6],PBM binding z-score [7],PBM binding z-score [8],PBM binding z-score [9],PBM binding z-score [10],PBM binding z-score [11],PBM binding z-score [12],PBM binding z-score [13],PBM binding z-score [14],PBM binding z-score [15],PBM binding z-score [16],PBM binding z-score [17],PBM binding z-score [18]
ATCTCTAGGTGAAGATAGTTCAGTGAATGCAAAT,4.18,4.44,0.653,1.5,0.717,1.58,0.667,0.801,0.811,1.29,1.19,1.16,1.27,-0.299,0.687,1.24,0.00291,0.334
TAGCCTAGGTCATGCGGGGCAGTATAGTGTCGGC,1.69,3.02,0.874,-0.0244,0.993,2.16,-0.37,2.61,-0.595,3.75,3.26,4.01,4.41,0.368,3.22,3.56,1.08,1.5
ATATGTAGGTTACATCCCGGTCATTCAGGCTATG,7.52,7.38,2.01,2.46,1.78,1.39,0.762,1.6,0.487,1.99,2.44,2.92,1.76,0.814,1.44,2.18,1.44,1.12
AGAATGAGGTTATACGTAGATCAGGGGAGAAAGT,4.24,2.13,1.07,0.577,0.74,1.36,0.423,1.87,1.13,1.45,0.956,1.78,1.26,2.05,2.14,2.25,0.738,1.45
ACTAGTTGGTCCGCTGAGGTCACACACAATTCGG,0.592,1.67,0.377,-0.126,2.76,4.69,2.24,4.51,0.677,2.97,3.85,3.69,2.81,1.37,3.71,4.4,5.42,4.08
TCAAGTTGGTCACGGAGGTCACACACGACGGGTA,2.45,3.99,1.48,0.93,2.72,4.35,1.65,4.61,1.86,3.98,4.54,4.9,4.56,1.53,4.68,3.72,2.55,3.44
TCATATACGTAAATGCTAGGTGAAAGTCCGATCT,2.16,0.926,0.89,1.72,0.664,0.565,0.25,0.743,0.987,0.357,0.562,0.251,0.209,1.77,0.598,0.97,0.696,0.147
AGTCAAGGTTCATCTAGGTAACGTAAGATATGCT,1.12,3.01,1.11,1.06,1.29,2.48,1.61,2.88,0.372,2.99,2.09,3.09,2.93,4.77,3.54,3,0.474,5.03
ACAGACAGGTGAGTGAAGGTAACTCGGCTGGACG,0.175,0.33,-0.433,-0.413,0.0145,-0.486,-0.431,-0.0751,-0.294,0.411,0.0831,0.0852,0.044,-0.351,0.256,1.38,-0.708,-0.648
CAAACTAGGCCACCGGAAGGTCAAAGTCCGCATG,7.33,6.74,1.26,1.26,3.52,3.81,1.26,4.32,1.24,3.54,4.21,4.82,4.07,0.796,4.1,2.93,1.18,2.29
CCTTACGGGGCAAGGTTATAGCACGGGTGGTACG,-0.0352,0.442,-0.313,-0.783,0.309,0.145,-0.13,0.546,0.0698,1.78,0.994,1.01,1.11,-1.2,1.08,0.828,-0.345,0.2
AGAACGAGGGCAATGAGTTGATGGCACGGGTGGC,3.36,2.88,1.3,-0.157,-0.0227,1.19,3.75,0.0282,-0.254,1.99,1.11,0.928,1.54,1.36,0.636,0.857,-0.205,2.62
TTACCAAGGTGAGCTGAGGTCGTTGAACCAACTC,0.903,1.83,-0.507,-1.13,-0.0477,5.01,0.275,2.19,-0.877,1.79,1.77,1.21,0.931,-0.0646,1.57,4.77,2.02,2.01
TCGAGTAGGTTAGGGGCATTCAAAATGGCGTCGA,2.11,1.45,-0.544,-0.184,0.857,0.792,0.65,0.797,0.0472,1.24,0.918,0.367,0.48,0.614,0.622,1.06,0.276,1.43
CCAGACAGGTGAGAAGGTAACTCACCCTCGATTA,0.889,0.707,-0.339,-0.245,0.968,0.325,0.219,0.748,0.925,0.764,0.972,0.89,0.67,0.134,0.806,0.55,0.193,-0.0144
ATATGTAGGTTACATCCGGGTCGTTCAGGCTATG,7.59,7.22,2.21,1.61,1.23,1.64,0.721,1.35,0.787,1.49,1.5,1.78,1.28,1.22,1.54,2.53,1.24,1.82

Sequence,PBM binding z-score [1],PBM binding z-score [2],PBM binding z-score [3],PBM binding z-score [4],PBM binding z-score [5],PBM binding z-score [6],PBM binding z-score [7],PBM binding z-score [8],PBM binding z-score [9],PBM binding z-score [10],PBM binding z-score [11],PBM binding z-score [12],PBM binding z-score [13],PBM binding z-score [14],PBM binding z-score [15],PBM binding z-score [16],PBM binding z-score [17],PBM binding z-score [18]
AGAATGAGGTTAAGATCAGTGAAACAGAATACAT,2.35,2.8,1.66,0.567,0.498,1,-0.347,1.84,-0.219,1.74,0.841,2.07,1.34,0.64,2.31,2.31,0.766,0.283
TCTAGCAGGCCACAGGGTCACTCAAGAGGTACGG,1.57,2.41,0.0342,-1.16,1.75,2.71,-0.163,3.42,-0.568,2.63,3.28,3.5,2.75,0.4,3.39,2.94,1.16,2.07
TCATATAGGTAAATGTGAAAGTCGAACGATATGA,3.33,2.26,1.69,1.36,0.31,0.168,-0.0723,0.602,0.286,0.153,-0.396,0.293,0.464,0.849,0.579,-0.0536,-0.354,0.207
TCAATGAGGTTAAAGATCAGGGAACGTGGCGTCG,2.63,2.57,0.383,0.398,0.433,1.83,-0.0283,3.15,0.278,2.04,0.614,2.41,1.32,1.88,4.18,2.42,0.288,0.855
CCTCGGAGGACAACAGGAGATCAGAGCTGCCAGA,-0.232,-0.63,-1.13,-1.73,-0.0101,-0.68,-0.412,-0.621,-0.0651,0.694,0.118,0.145,0.783,0.248,-0.305,0.396,-0.247,-0.168
ACTTACGGGTCAACAAGGTTATAGCACGCGTATA,3.06,4.26,1.25,1.13,2.14,4.49,1.48,4.77,1.05,4.49,3.84,5.44,5.07,2.33,5.87,4.04,1.05,2.78
ATCTCTAGGTAAAAGTTCAGTGAGTCCCGAGGAT,2.37,3.88,1.34,1.28,1.47,2.06,2.57,1.47,0.867,2.21,2.32,1.86,1.93,0.855,1.73,1.13,0.291,2.34
CCTAGTTGGTCAGGAGGTCACACGCCGGATATGA,1.84,3.74,0.471,-0.188,3.2,4.12,1.31,4.32,1.9,3.71,4.02,4.96,4.34,0.884,4.77,3.41,2.31,2.95
CGTCCAAGGTCGTAGGAGGTCAGTGAAGACAGAT,0.632,1.67,-0.489,-0.725,2.21,5.77,1.8,4.37,0.332,3.82,4.07,4.63,4.14,2.43,4.36,4.89,1.61,2.85
GCTGCTGGGTCAGGTTGGTCAGCTAACGGGTACG,1.8,1.47,-0.97,-0.347,0.551,0.0327,-0.0848,0.539,-0.315,2.84,2.57,1.94,2.78,-0.0156,0.839,1.21,0.312,0.573
TAGCCTAGGTCATTCAGGAGCCAGTATAGAAAGC,1.4,2.52,0.758,0.0429,0.878,1.43,-0.343,2.19,-0.28,3.62,2.45,4.25,4.41,1.37,2.96,2.68,0.478,1.09
GCTCGGAGGACAAAGTCAGAGCTTTGTCCGTAGA,-1.01,-0.327,-0.892,-1.25,-0.791,-0.547,-0.9,-0.547,-1.22,0.845,-0.0434,-0.436,-0.0287,-0.569,-0.989,0.05,-0.629,-0.348
ATATGTAGGTTATCGGGTCTTTCAGTTTGCGCAT,7.73,6.72,2.3,2.32,2.02,1.2,1.43,1.07,1.78,1.3,1.23,0.844,0.939,0.92,1.03,1.08,1.3,1.44
TCTATTAGTTGAAGGCCAACCGACGAGTCCGTTT,2.37,0.522,0.431,0.553,1.36,0.903,1.4,0.79,1.21,1.02,0.914,0.229,0.415,1.59,0.648,0.129,0.372,1.35
ATCGAAAGGTCGTGAGTTGAGTATACAGAAAGGC,-0.00462,1.66,1.4,1.03,1.91,3.2,0.152,3.9,0.363,3.82,2.4,4.08,3.7,1.49,4.88,2.32,0.26,1.49
